# From PubChem BioAssay (NCATS)
# Values joined by “and” are separate entries in the source; they are usually repeats but may differ in a detail not shown here. Equal entries are not always repeated. Records with an inconclusive call do not appear. Where a call stands in place of a potency, no number is given. Some structures have more than one record in an assay (separate samples or runs), and their calls can disagree. Active and inactive are the calls of the source. Unless noted, the call rests on the fitted dose curve; in most records, active means well fitted curve in the direction sought with a large enough effect; inconclusive means small, poorly fitted or top-dose-only effect, or another doubt; inactive means no such curve, though single readings can be large; an effect the other way counts as inactive or inconclusive.
# How the values were obtained:
# Hek293T = assay: Primary qHTS to identify gynecologic anti-cancer compounds using libraries of approved drugs and bioactive compounds (AID 1345084); details: Gynecologic cancer cell panel viability, ATPlite luminescence, 48 h, control line for the selectivity index; series mostly up to 57.5 µM; further: nearly all actives have a fitted effect of over 55% in size; further: potency means the concentration at half of the fitted maximal effect
# How it was run: (§1)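 In this quantitative HTS, cell killing is estimated from loss of ATP-dependent luciferase light. Cells see five compound concentrations over a 48 h exposure.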
# OV90 = assay: as above; details: Gynecologic cancer cell panel viability, ATPlite luminescence, 48 h; series mostly up to 57.5 µM
# How it was run: as §1
# PA-1 = assay: as above; details: Gynecologic cancer cell panel viability, ATPlite luminescence, 48 h; series mostly up to 57.5 µM
# How it was run: as §1
# Tov-21-G = assay: as above; details: Gynecologic cancer cell panel viability, ATPlite luminescence, 48 h; series mostly up to 57.5 µM
# How it was run: as §1
# astro = assay: Drug repurposing screens with cells derived from glioblastoma tumor samples (AID 1345199); details: viability, ATP luminescence, 48 h; series mostly up to 45.9 µM; further: nearly all actives have a fitted effect of over 40% in size; further: potency means the concentration at half of the fitted maximal effect
# How it was run: (§2)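 Primary testing used CD133+ neurospheres from four GBM patients, seven concentrations, 48 h exposure and ATP-based viability; confirmation added three slower-growing patient lines.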
# [1] = qHTS assay for small molecule activators of the human pregnane X receptor (PXR) signaling pathway (AID 720659; call rule not given here); details: DPX-2 HepG2 CYP3A4-luciferase, 24 h; series mostly up to 92.3 µM
# HeLa = assay: Primary qHTS to identify gynecologic anti-cancer compounds using libraries of approved drugs and bioactive compounds (AID 1345084); details: Gynecologic cancer cell panel viability, ATPlite luminescence, 48 h; series mostly up to 57.5 µM; further: nearly all actives have a fitted effect of over 55% in size; further: potency means the concentration at half of the fitted maximal effect
# How it was run: as §1
# JEG-3 = assay: as above; details: Gynecologic cancer cell panel viability, ATPlite luminescence, 48 h; series mostly up to 57.5 µM
# How it was run: as §1
# SKOV3 = assay: as above; details: Gynecologic cancer cell panel viability, ATPlite luminescence, 48 h; series mostly up to 57.5 µM
# How it was run: as §1
# Tov112D = assay: as above; details: Gynecologic cancer cell panel viability, ATPlite luminescence, 48 h; series mostly up to 57.5 µM
# How it was run: as §1
# [2] = Drug repurposing screens with cells derived from glioblastoma tumor samples (AID 1345199); details: GBM patient neurospheres viability, ATP luminescence, 48 h; further: nearly all actives have a fitted effect of over 40% in size; further: potency means the concentration at half of the fitted maximal effect
# How it was run: as §2
# Es-2 = assay: Primary qHTS to identify gynecologic anti-cancer compounds using libraries of approved drugs and bioactive compounds (AID 1345084); details: Gynecologic cancer cell panel viability, ATPlite luminescence, 48 h; series mostly up to 57.5 µM; further: nearly all actives have a fitted effect of over 55% in size; further: potency means the concentration at half of the fitted maximal effect
# How it was run: as §1
# [3] = at 45.9 µM (top of the series), tumour line B
# [4] = at 45.9 µM (top of the series), tumour line D
# [5] = at 46.1 µM (top of the series), tumour line C
# [6] = at 20 µM (top of the series), tumour line C
# [7] = at 21.2 µM (top of the series), tumour line B
# [8] = at 21.2 µM (top of the series), tumour line D
# [9] = at 46 µM (top of the series), tumour line A
smiles,measurement,setting,value
Oc1c(Cl)cc(Cl)c(Cl)c1Cc1c(O)c(Cl)cc(Cl)c1Cl,Potency,Hek293T,8.91 µM (active)
same,Potency,OV90,10 µM (active)
same,Potency,PA-1,11.2 µM (active)
same,Potency,Tov-21-G,inactive
same,Potency,astro,4.47 µM (active)
same,outcome,[1],inactive
Cc1cc(-c2ccccc2)nnc1NCCN1CCOCC1,Potency,HeLa,inactive
same,Potency,Hek293T,inactive
same,Potency,JEG-3,inactive
same,Potency,OV90,inactive
same,Potency,PA-1,inactive
same,Potency,SKOV3,inactive
same,Potency,Tov-21-G,inactive
same,Potency,Tov112D,inactive
same,"activity, negative = cell killing",[2]; [3],-18.6% (inactive)
same,"activity, negative = cell killing",[2]; [4],-4.44% (inactive)
same,"activity, negative = cell killing",[2]; [5],-11.7% (inactive)
same,Potency,[2]; tumour line A,12.6 µM (active)
same,Potency,astro,inactive
Cl/C(=C\n1cncn1)c1ccc(Cl)cc1Cl,Potency,Es-2,inactive
same,Potency,Hek293T,inactive
same,Potency,JEG-3,inactive
same,Potency,OV90,inactive
same,Potency,PA-1,inactive
same,Potency,SKOV3,inactive
same,Potency,Tov-21-G,inactive
same,Potency,Tov112D,inactive
same,"activity, negative = cell killing",[2]; [3],-7.02% (inactive)
same,"activity, negative = cell killing",[2]; [4],-2.18% (inactive)
same,"activity, negative = cell killing",[2]; [5],-23.5% (inactive)
same,Potency,astro,inactive
NC(=O)n1c(O)c(C(=O)c2cccs2)c2cc(Cl)ccc21,Potency,Es-2,inactive
same,Potency,Hek293T,inactive
same,Potency,JEG-3,inactive
same,Potency,OV90,inactive
same,Potency,SKOV3,inactive
same,Potency,Tov-21-G,inactive
same,Potency,Tov112D,inactive
same,"activity, negative = cell killing",[2]; [3],-6.38% (inactive)
same,"activity, negative = cell killing",[2]; [4],-26.9% (inactive)
same,Potency,[2]; tumour line A,22.4 µM (active)
same,Potency,[2]; tumour line C,18.4 µM (active)
CCCCNc1ccc(C(=O)OCCOCCOCCOCCOCCOCCOCCOCCOCCOC)cc1,Potency,HeLa,inactive
same,Potency,JEG-3,inactive
same,Potency,Tov-21-G,inactive
same,Potency,Tov112D,inactive
same,"activity, negative = cell killing",[2]; [6],19.8% (inactive)
same,"activity, negative = cell killing",[2]; [7],-6.92% (inactive)
same,"activity, negative = cell killing",[2]; [8],-6.38% (inactive)
same,"activity, negative = cell killing","[2]; at 21.3 µM (top of the series), tumour line A",-27% (inactive)
same,Potency,astro,inactive
O=C(Nc1ncc([N+](=O)[O-])s1)c1cccs1,Potency,JEG-3,inactive
same,Potency,OV90,20 µM (active)
same,Potency,SKOV3,inactive
same,Potency,astro,15.8 µM (active)
NC(N)=NN=C(/C=C/c1ccc([N+](=O)[O-])o1)/C=C/c1ccc([N+](=O)[O-])o1,Potency,Es-2,31.6 µM (active)
same,Potency,HeLa,22.4 µM (active)
same,Potency,OV90,15.8 µM (active)
same,Potency,PA-1,7.08 µM (active)
same,Potency,Tov-21-G,12.6 µM (active)
same,Potency,Tov112D,17.8 µM (active)
same,Potency,astro,22.4 µM (active)
Cc1ccc2c(Br)cc(Br)c(O)c2n1,Potency,HeLa,inactive
same,Potency,PA-1,10 µM (active)
same,Potency,SKOV3,15.8 µM (active)
same,Potency,Tov-21-G,17.8 µM (active)
CCc1oc2ccccc2c1C(=O)c1cc(Br)c(O)c(Br)c1,Potency,Es-2,inactive
same,Potency,Hek293T,inactive
same,Potency,JEG-3,inactive
same,Potency,OV90,inactive
same,Potency,PA-1,inactive
same,Potency,Tov-21-G,inactive
same,Potency,Tov112D,inactive
same,"activity, negative = cell killing",[2]; [9],-39.6% (inactive)
same,"activity, negative = cell killing",[2]; [5],-6.19% (inactive)
same,Potency,[2]; tumour line D,35.5 µM (active)
same,Potency,astro,28.2 µM (active)
CN(C)CCOC(c1ccc(Cl)cc1)c1ccccn1 (stereo not drawn),Potency,JEG-3,inactive
same,"activity, negative = cell killing",[2]; [3],-15.3% (inactive)
same,"activity, negative = cell killing",[2]; [4],-15.7% (inactive)
same,"activity, negative = cell killing",[2]; [5],3.84% (inactive)
same,Potency,[2]; tumour line A,15.8 µM (active)
same,Potency,astro,inactive
O=C(NCCc1c[nH]c2ccccc12)c1cccnc1,Potency,HeLa,inactive
same,Potency,Hek293T,inactive
same,Potency,JEG-3,inactive
same,Potency,PA-1,inactive
same,Potency,SKOV3,inactive
same,Potency,Tov-21-G,inactive
same,Potency,Tov112D,inactive
same,"activity, negative = cell killing",[2]; [3],-17.4% (inactive)
same,Potency,astro,inactive
CC(C)Cn1cnc2c1c(=O)n(C)c(=O)n2C,Potency,Es-2,inactive
same,Potency,Hek293T,inactive
same,Potency,JEG-3,inactive
same,Potency,OV90,inactive
same,Potency,PA-1,inactive
same,Potency,SKOV3,inactive
same,Potency,Tov-21-G,inactive
same,Potency,Tov112D,inactive
same,"activity, negative = cell killing",[2]; [3],-4.91% (inactive)
same,"activity, negative = cell killing",[2]; [4],-3.1% (inactive)
same,"activity, negative = cell killing",[2]; [5],-1.11% (inactive)
same,Potency,astro,inactive
CCO[C@@H]1O[C@H](C(COCc2ccccc2)OCc2ccccc2)[C@H](OCc2ccccc2)[C@H]1O (stereo partly drawn),Potency,Hek293T,inactive
same,Potency,JEG-3,inactive
same,Potency,OV90,inactive
same,Potency,PA-1,inactive
same,Potency,SKOV3,inactive
same,Potency,Tov-21-G,inactive
same,Potency,Tov112D,inactive
same,"activity, negative = cell killing",[2]; [6],-1.34% (inactive)
same,"activity, negative = cell killing",[2]; [7],-8.94% (inactive)
same,"activity, negative = cell killing",[2]; [8],-23.7% (inactive)
same,Potency,[2]; tumour line A,14.1 µM (active)
same,Potency,astro,inactive
CCCCCN=C(N)N/N=C/c1c[nH]c2ccc(OC)cc12,Potency,Tov112D,35.5 µM (active)
same,"activity, negative = cell killing",[2]; [3],-10.3% (inactive)
same,"activity, negative = cell killing",[2]; [4],8.03% (inactive)
same,"activity, negative = cell killing",[2]; [5],9.98% (inactive)
same,Potency,astro,inactive
CC(=O)OC[C@H]1O[C@@H](n2ncc(=O)[nH]c2=O)[C@H](OC(C)=O)[C@@H]1OC(C)=O,Potency,HeLa,inactive
same,Potency,Hek293T,inactive
same,Potency,JEG-3,inactive
same,Potency,OV90,inactive
same,Potency,SKOV3,inactive
same,Potency,Tov112D,inactive
same,"activity, negative = cell killing",[2]; [4],-20.8% (inactive)
same,"activity, negative = cell killing",[2]; [9],-30.4% (inactive)
NC(N)=NCc1cccc(I)c1,"activity, negative = cell killing",[2]; [3],-24.3% (inactive) and -14.8% (inactive)
same,Potency,[2]; tumour line A,12.6 µM (active)
same,Potency,astro,inactive
O=C(NC1CCN(CCc2c[nH]c3ccccc23)CC1)c1ccccc1,Potency,Es-2,inactive
same,Potency,Hek293T,inactive
same,Potency,JEG-3,inactive
same,Potency,OV90,inactive
same,Potency,PA-1,inactive
same,Potency,SKOV3,inactive
same,Potency,Tov-21-G,inactive
same,Potency,Tov112D,inactive
same,"activity, negative = cell killing",[2]; [4],-28% (inactive)
same,Potency,[2]; tumour line A,11.2 µM (active)
same,Potency,[2]; tumour line C,20.6 µM (active)
same,Potency,astro,inactive
CC[C@]12CCCN3CCc4c(n(c5ccccc45)C(=O)C1)[C@@H]32,Potency,Es-2,inactive
same,Potency,JEG-3,inactive
same,Potency,OV90,inactive
same,Potency,PA-1,20 µM (active)
same,Potency,Tov112D,28.2 µM (active) and 31.6 µM (active)
same,"activity, negative = cell killing",[2]; [7],-16.8% (inactive)
same,"activity, negative = cell killing",[2]; [8],-29.4% (inactive)
same,Potency,[2]; tumour line A,6.31 µM (active)
N#C/C(=C1\SCC(c2ccccc2Cl)S1)n1ccnc1 (stereo not drawn),Potency,Es-2,inactive
same,Potency,Hek293T,inactive
same,Potency,JEG-3,inactive
same,Potency,OV90,inactive
same,Potency,PA-1,inactive
same,Potency,Tov-21-G,inactive
same,Potency,Tov112D,inactive
same,"activity, negative = cell killing",[2]; [3],-11.6% (inactive)
same,"activity, negative = cell killing",[2]; [4],-27.3% (inactive)
same,"activity, negative = cell killing",[2]; [5],0.133% (inactive)
same,Potency,[2]; tumour line A,10 µM (active)
same,Potency,astro,inactive
CN1CCc2cccc3c2[C@H]1Cc1ccc(O)c(O)c1-3,Potency,Hek293T,inactive
same,Potency,OV90,inactive
same,Potency,SKOV3,inactive
same,"activity, negative = cell killing",[2]; [5],-0.121% (inactive)
same,Potency,[2]; tumour line A,11.2 µM (active)
same,Potency,astro,20 µM (active)
CCC(CC)(CC(=O)Nc1cccc(/C=C/c2nc(C3CCC3)cs2)c1)C(=O)O,Potency,SKOV3,inactive
same,Potency,Tov112D,inactive
same,Potency,astro,15.8 µM (active)
CCCCCCCCCCCCOCCOCCOCCOCCOCCOCCOCCOCCOCCO,Potency,JEG-3,inactive
same,Potency,OV90,28.2 µM (active)
same,Potency,Tov-21-G,inactive
same,Potency,Tov112D,inactive
same,Potency,astro,3.16 µM (active)
